Screening data (PubChem BioAssay)
An excerpt weighted towards active compounds, which were near 2.4% of everything screened.
D2 ag-1 – HTS Assay for Allosteric Agonists of the Human D2 Dopamine Receptor: Primary Screen for Agonists; D(2) dopamine receptor (Homo sapiens), P14416; HEK293 T-REx D2 cells, calcium flux agonist mode; activation, % at 2 µM; 0.53% of 340,000 active;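 active means activation over 3 SD above normal in the single-dose calcium agonist read, cut at about 30% in these data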
Target sequence (P14416 whole entry, looked up): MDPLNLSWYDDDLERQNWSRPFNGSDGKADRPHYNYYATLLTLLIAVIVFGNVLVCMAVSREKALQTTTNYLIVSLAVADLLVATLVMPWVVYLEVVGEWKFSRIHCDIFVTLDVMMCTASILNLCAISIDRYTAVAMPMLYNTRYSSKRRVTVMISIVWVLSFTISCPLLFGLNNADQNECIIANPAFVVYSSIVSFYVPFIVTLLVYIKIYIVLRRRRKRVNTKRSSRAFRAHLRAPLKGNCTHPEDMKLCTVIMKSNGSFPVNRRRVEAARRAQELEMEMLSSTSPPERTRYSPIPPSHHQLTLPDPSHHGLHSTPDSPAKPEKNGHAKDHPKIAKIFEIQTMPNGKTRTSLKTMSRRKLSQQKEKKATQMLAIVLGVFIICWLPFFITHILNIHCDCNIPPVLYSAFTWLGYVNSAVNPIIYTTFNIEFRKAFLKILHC
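Tetracycline-induced HEK293 T-REx cells with force-coupled D2 receptor, plated overnight at 30 C, loaded with no-wash calcium dye. After a 10 s baseline, compound was pin-added and calcium flux read kinetically for 180 s; calcium rises flagged agonists.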
D2 PAM-1 – Beta-Arrestin HTS for Positive Allosteric Modulators of the Human D2 Dopamine Receptor: Potentiators. DiscoveRx D2 beta-arrestin cells, luminescence, 90 min; 100% = 57 uM dopamine signal. potentiation, % (no concentration beside the values). 0.23% of 360,000 active; in the data active means potentiation above about 50%; inconclusive means mostly about 30% to 49%
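D2 cells co-treated with compound plus 50 nM dopamine (EC20) for 90 min at 37 deg C to detect potentiation. Beta-arrestin recruitment was read as enzyme-fragment luminescence after 1 h at ambient temperature. Full response was set by 57 uM dopamine.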
D2 antag – HTS Assay for Allosteric Antagonists of the Human D2 Dopamine Receptor: Primary Screen for Antagonists; D(2) dopamine receptor (Homo sapiens), P14416; HEK293 TREx D2 cells, calcium flux, dopamine EC80; inhibition, % at 10 µM; 2% of 340,000 active; AID 485344, 2010; in the data active means inhibition above about 30%; inactive means below that, where a call was filed
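Inhibition of EC80 dopamine-driven calcium flux, recorded kinetically, defines activity here; cells are a tetracycline-induced HEK293 T-REx line expressing force-coupled D2.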
D2 ag-2 – Beta-Arrestin HTS for Positive Allosteric Modulators of the Human D2 Dopamine Receptor: Agonists; D(2) dopamine receptor (Homo sapiens), P14416; DiscoveRx PathHunter D2 beta-arrestin, luminescence, 90 min; 100% = 57 uM dopamine signal; activation, % (test concentration not listed); 0.084% of 360,000 active; in the data active means activation above about 40%; inconclusive means between about 15% and that limit
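DiscoveRx PathHunter D2 beta-arrestin cells (2,100/well) attached overnight, then compound-stimulated 90 min at 37 C in HBSS/10 mM HEPES/0.1% Tween-20 buffer; beta-galactosidase complementation read by luminescence after 1 h at ambient temperature. Dopamine 57 uM final (EC100) as control.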
D2 PAM-2 – HTS Assay for Positive Allosteric Modulators of the Human D2 Dopamine Receptor: Primary Screen for Potentiators | D(2) dopamine receptor (Homo sapiens), P14416 | HEK293 T-REx D2, calcium flux, EC20 dopamine potentiation | potentiation, % at 10 µM | 0.34% of 340,000 active;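 active means potentiation over 3 SD above the plate norm, cut at about 30% in these data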
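Primary screen. Calcium kinetics in induced HEK293 T-REx D2 cells: compound pre-addition 180 s, EC20 dopamine, 180 s more.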
D3 ag – qHTS of D3 Dopamine Receptor Agonist: D3 Dopamine Receptor B-arrestin Agonist Confirmatory Assay; Potency, µM (highest dose often 76.9 µM), hits mostly activators; shares compounds with D2 ag-1; DiscoveRx D3 beta-arrestin cells, luminescence, 90 min; 4% of 2,300 active; further: nearly all actives have a fitted effect of over 70% in size
D2 ag-3 – qHTS of D3 Dopamine Receptor Agonist: D2 Dopamine Receptor B-arrestin Agonist Counterscreen; shares compounds with D2 ag-1; DiscoveRx PathHunter D2 beta-arrestin, luminescence, 90 min; response scale: percent relative to full dopamine signal; Potency, µM (highest dose often 76.9 µM), actives largely listed as activators; 5.9% of 2,300 active; further: nearly all actives have a fitted effect of over 70% in size
Hits are given with their value; - = inactive; ? = inconclusive; . = no result given. Unless noted, the call rests on the fitted dose curve; in most records, active means well fitted activation curve with a large enough effect; inconclusive means small, poorly fitted or top-dose-only effect; inactive means flat fitted curve, though single readings scatter.

SMILES | D2 ag-1 | D2 PAM-1 | D2 antag | D2 ag-2 | D2 PAM-2 | D3 ag | D2 ag-3
COc1cc(OC)c2ccc(=O)oc2c1C(CCN1CCN(c2ccccc2)CC1)c1ccc(N(C)C)cc1 (stereo not given) | 53 | - | 62 | - | - | - | -
Cc1cc(C)n2nc(C(=O)OCC(=O)Nc3ccc(C)c(F)c3)nc2n1 | . | - | . | - | . | . | .
O=C(Nc1ccccn1)c1ccc(Cl)c(S(=O)(=O)N2CCOCC2)c1 | - | - | - | - | - | . | .
Cc1ncsc1CCOC(=O)c1ccc(N2CCOCC2)c([N+](=O)[O-])c1 | - | - | - | - | - | ? | ?
CC1CCN(S(=O)(=O)c2ccc3c(c2)c(=O)c(C(=O)NC(C)c2ccccc2)cn3C)CC1 (stereo not given) | - | . | . | . | - | . | .
O=C(NCCN1CCN(c2cccc(Cl)c2)CC1)c1ccc(CSc2nc3ccncc3[nH]2)cc1 | 45.9 | - | 86.2 | - | - | 22.4µM | ?
Cc1cccc(N(CC(=O)NC2CCCC2)C(=O)CS(=O)CC(=O)Nc2ccc3c(c2)OCO3)c1C (stereo not given) | - | - | - | - | - | . | .
Nc1ccc(C(=O)N/N=C\c2ccc(OC(=O)c3ccccc3Cl)cc2)cc1 | - | - | 32.6 | - | - | - | -
OCCC1CN(Cc2ccc(F)cc2Cl)CCN1CCc1ccccc1 (stereo not given) | - | - | - | - | - | . | .
COc1ccc(C(=O)N2CCC(N3CCN(c4ccccc4)CC3)CC2)cc1 | 71 | - | 57 | - | - | ? | ?
COc1cccc(CN2CCN(C(=O)c3ccco3)CC2)c1 | 84.2 | ? | 81.9 | 69.7 | - | - | 8.91µM
COc1cc2c(C#CCCO)c(-c3ccc(C#N)cc3)oc(=O)c2cc1OC | - | - | - | - | - | - | -
Cc1csc(=O)n1CCC(=O)OC(C)C(=O)Nc1ccc(N2CCOCC2)cc1 (stereo not given) | - | - | - | - | - | . | .
O=c1nc2ccccc2c2n1CC(CN1CCN(c3ccc(F)cc3)CC1)N2 (stereo not given) | - | - | - | - | - | . | .
Cc1c(Cl)cccc1NC(=O)CC1SCCNC1=O (stereo not given) | - | - | - | - | - | . | .
CCOc1ccc(NC(=O)CSc2ccc3ccccc3n2)cc1 | . | . | . | . | - | . | .
O=[N+]([O-])c1ccc(CN2CCN(c3ncccn3)CC2)cc1 | 83 | ? | 85 | 49 | - | ? | 18µM
CCCC(=O)Oc1ccc2c(C)cc(=O)oc2c1 | - | - | - | - | - | . | .
COc1cc(-c2nc3ncccn3c2Nc2ccc(C)cc2C)ccc1O | - | . | . | . | - | . | .
CCOC(=O)C1CCCN(C(=O)CNC(=O)c2nn(-c3ccc(OC)c(Cl)c3)c(=O)c3ccccc23)C1 (stereo not given) | - | - | - | - | - | . | .
Cc1ccc2c(c1)[nH]c1c(=O)n(Cc3ccco3)cnc12 | 33.2 | - | - | - | - | - | -
Cc1ccc(NC(=O)C(Cc2ccccc2)NS(=O)(=O)c2cccc3nsnc23)c(C)c1 (stereo not given) | - | . | . | . | - | . | .
Oc1ccccc1N=Cc1c(O)ccc2ccccc12 | - | - | - | - | - | . | .
O=C(CN1CCN(c2ncccn2)CC1)NCc1ccc2c(c1)OCO2 | 55.5 | - | 37.1 | ? | - | - | -
COc1cccc(CN2CCN(Cc3cccc(Oc4ccccc4)c3)CC2)c1OC | - | - | - | - | - | . | .
SMILES | D2 ag-1 | D2 PAM-1 | D2 antag | D2 ag-2 | D2 PAM-2 | D3 ag | D2 ag-3
O=C(CSc1ncnc2scc(-c3ccc(F)cc3)c12)c1ccc2c(c1)OCCO2 | 50 | - | - | - | - | - | -
COc1ccccc1NC(=O)CSc1ccc(-c2ccccn2)nn1 | - | - | - | - | - | . | .
Cc1c(C)n(C)c2ccc(C(=O)N3CCN(c4ccccc4)CC3)cc12 | - | - | . | - | - | . | .
O=C(Nc1ccc(F)c(Cl)c1)Nc1c[nH]c(=O)[nH]c1=O | - | . | . | . | - | . | .
CCOc1ccccc1C1C(C(=O)N2CCCCC2)=C(C)Nc2nc3ccccc3n21 (stereo not given) | - | . | . | . | - | . | .
O=C(CN1CCCC1)Nc1cc(C(F)(F)F)cc(C(F)(F)F)c1 | 51 | - | - | - | - | - | -
CCN(CC)S(=O)(=O)c1ccc(/C=C/C(=O)N(c2ccccn2)C2CCCCC2)cc1 | - | - | - | - | - | . | .
COCCN(C(=O)c1ccc(COc2ccccc2)o1)c1c(N)n(CC(C)C)c(=O)[nH]c1=O | - | - | - | - | - | - | -
Cc1ccc(O)c(C(=O)c2cnc3c(c2)c(C)nn3C)c1 | - | - | - | - | - | . | .
COc1ccc(N(C)S(=O)(=O)c2cccc(C(=O)N3CCN(Cc4ccc5c(c4)OCO5)CC3)c2)cc1 | 58 | - | - | - | - | - | -
CC(=O)Nc1ccc(SCCN2CC[C@@H](C)CCC2=O)cc1 | - | - | - | - | - | - | -
O=C(CNS(=O)(=O)c1ccccc1)OCC(=O)c1cccc([N+](=O)[O-])c1 | - | - | - | - | - | . | .
COc1cc(NC(=O)N(Cc2ccco2)C2CCN(C(C)=O)CC2)cc(OC)c1OC | . | . | . | . | - | . | .
CC(=O)OCC(=O)C1(O)CCC2C3CC(F)C4=CC(=O)CCC4(C)C3C(O)CC21C (stereo not given) | . | - | . | - | . | . | .
Cc1nn(-c2ccccc2)c(C)c1C(=O)NCc1cccs1 | - | - | - | - | - | . | .
COc1cccc(-c2nc3c(c(SCC(=O)Nc4cccc(C)c4C)n2)Cc2c(CO)cnc(C)c2O3)c1 | - | . | . | . | - | . | .
COc1cc([N+](=O)[O-])ccc1NC(=O)CN1C(=O)NC2(CCCCC2C)C1=O (stereo not given) | . | - | . | - | . | . | .
O=C(O)CCCCCCCCc1cn(CCc2c[nH]c3ccccc23)nn1 | 93 | - | - | - | - | - | -
COC(=O)CCSc1nc2sc3c(c2c(=O)n1Cc1ccccc1)CCC(C(C)(C)C)C3 (stereo not given) | - | . | . | . | - | . | .
Nc1nc(N)nc(-c2ccc(Cl)c(Cl)c2)n1 | - | - | - | - | - | - | -
CCn1cc(C(=O)N2CCN(Cc3ccc4c(c3)OCO4)CC2)c(=O)c2ccc(C)nc21 | 68 | - | - | - | - | - | -
Cc1cccc(C2CN(C)CCc3c2cc(O)c(O)c3Cl)c1 (stereo not given) | 51.7 | - | 79.2 | - | - | ? | -
Clc1ccc(-c2noc3ncnc(NCCCN4CCN(c5ccccc5)CC4)c23)cc1 | . | . | . | . | - | . | .
Cc1ccc(-c2nnc(SCC(=O)N/N=C/c3c(C)nn(-c4ccccc4)c3C)n2-c2ccc(C)cc2)cc1 | - | - | - | - | - | . | .
O=C(NCC(c1ccco1)N1CCN(c2ccccc2F)CC1)C1CCCCC1 (stereo not given) | 77 | - | 59 | ? | - | ? | ?
